Out of some 5,500 compounds screened, about 2,000 (36%) were called active. About 18% were inconclusive and are not listed. Rule as the data show it: active = normalized growth mostly below about 0.91 (no sharp cut-off); inconclusive = no clear call, values can overlap the other calls; inactive = mostly above about 0.92. This is one part of the list.
Test: chemical genetic growth profiling, strain panel (AID 1159580);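 also: tested at 20 µM; growth read once vehicle control cultures reached saturation at 30 °C; 1 = growth at the plate median or of vehicle wells; lower values mean less growth of the strain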
Details: growth OD

Measured: normalized growth

CC(=O)Oc1cc(OC(C)=O)c2c(=O)c(-c3ccccc3)coc2c1
inactive: S. cerevisiae deletion strains, locus YAL013W, strain DEP1, active compounds read low 0.995 | S. cerevisiae deletion strains, locus YBR021W, strain FUR4, active compounds read low 0.978 | S. cerevisiae deletion strains, locus YBR229C, strain ROT2, active compounds read low 1 | S. cerevisiae deletion strains, locus YCL029C, strain bik1, active compounds read low 1 | S. cerevisiae deletion strains, locus YDL035C, strain GPR1, active compounds read low 0.997 | S. cerevisiae deletion strains, locus YDL074C, strain BRE1, active compounds read low 0.989 | S. cerevisiae deletion strains, locus YDL101C, strain DUN1, active compounds read low 1.01 | S. cerevisiae deletion strains, locus YDL134C, strain PPH21, active compounds read low 1.01 | S. cerevisiae deletion strains, locus YDL185W, strain tfp1, active compounds read low 0.998 | S. cerevisiae deletion strains, locus YDL192W, strain arf1, active compounds read low 0.993 | S. cerevisiae deletion strains, locus YDR101C, strain arx1, active compounds read low 0.982 | S. cerevisiae deletion strains, locus YDR150W, strain NUM1, active compounds read low 1.02 | S. cerevisiae deletion strains, locus YDR162C, strain NBP2, active compounds read low 1.01 | S. cerevisiae deletion strains, locus YDR318W, strain mcm21, active compounds read low 0.982 | S. cerevisiae deletion strains, locus YDR388W, active compounds read low 1 | S. cerevisiae deletion strains, locus YDR502C, strain sam2, active compounds read low 0.978 | S. cerevisiae deletion strains, locus YEL061C, strain CIN8, active compounds read low 1.01 | S. cerevisiae deletion strains, locus YER110C, active compounds read low 0.992 | S. cerevisiae deletion strains, locus YER155C, strain BEM2, active compounds read low 1.01 | S. cerevisiae deletion strains, locus YER167W, strain BCK2, active compounds read low 1.02 | S. cerevisiae deletion strains, locus YGL078C, strain dbp3, active compounds read low 0.991 | S. cerevisiae deletion strains, locus YGL086W, strain mad1, active compounds read low 1 | S. cerevisiae deletion strains, locus YGL248W, strain PDE1, active compounds read low 1.01 | S. cerevisiae deletion strains, locus YGR078C, strain PAC10, active compounds read low 1 | S. cerevisiae deletion strains, locus YGR135W, strain pre9, active compounds read low 0.985 | S. cerevisiae deletion strains, locus YGR229C, strain SMI1, active compounds read low 1.02 | S. cerevisiae deletion strains, locus YGR252W, strain gcn5, active compounds read low 0.888 | S. cerevisiae deletion strains, locus YHR030C, strain SLT2, active compounds read low 1.01 | S. cerevisiae deletion strains, locus YHR079C, strain IRE1 (second series), active compounds read low 0.98 | S. cerevisiae deletion strains, locus YHR094C, strain hxt1, active compounds read low 0.988 | S. cerevisiae deletion strains, locus YHR129C, strain ARP1, active compounds read low 1 | S. cerevisiae deletion strains, locus YHR200W, strain rpn10, active compounds read low 1 | S. cerevisiae deletion strains, locus YIL066C, strain RNR3, active compounds read low 1.02 | S. cerevisiae deletion strains, locus YIL073C, strain SPO22, active compounds read low 1 | S. cerevisiae deletion strains, locus YIL125W, strain kgd1, active compounds read low 0.992 | S. cerevisiae deletion strains, locus YIR030C, strain dcg1, active compounds read low 1 | S. cerevisiae deletion strains, locus YJL095W, strain BCK1, active compounds read low 1.01 | S. cerevisiae deletion strains, locus YJL134W, strain LCB3, active compounds read low 1.01 | S. cerevisiae deletion strains, locus YJL168C, strain set2, active compounds read low 1 | S. cerevisiae deletion strains, locus YJL187C, strain SWE1 (second series), active compounds read low 1 | S. cerevisiae deletion strains, locus YJR043C, strain POL32, active compounds read low 0.987 | S. cerevisiae deletion strains, locus YJR075W, strain HOC1, active compounds read low 1.02 | S. cerevisiae deletion strains, locus YKL009W, strain mrt4, active compounds read low 1.02 | S. cerevisiae deletion strains, locus YKL068W, active compounds read low 0.993 | S. cerevisiae deletion strains, locus YKL085W, strain MDH1 (second series), active compounds read low 0.982 | S. cerevisiae deletion strains, locus YKL085W, strain MDH1, active compounds read low 0.982 | S. cerevisiae deletion strains, locus YKL190W, strain CNB1, active compounds read low 1.03 | S. cerevisiae deletion strains, locus YKR001C, strain vps1, active compounds read low 0.944 | S. cerevisiae deletion strains, locus YLR039C, strain RIC1, active compounds read low 0.901 | S. cerevisiae deletion strains, locus YLR058C, strain SHM2, active compounds read low 1.01 | S. cerevisiae deletion strains, locus YLR102C, strain apc9, active compounds read low 1 | S. cerevisiae deletion strains, locus YLR262C, strain YPT6, active compounds read low 0.913 | S. cerevisiae deletion strains, locus YLR268W, strain sec22, active compounds read low 0.983 | S. cerevisiae deletion strains, locus YLR330W, strain CHS5, active compounds read low 1.01 | S. cerevisiae deletion strains, locus YLR342W, strain FKS1 (second series), active compounds read low 0.966 | S. cerevisiae deletion strains, locus YLR371W, strain rom2, active compounds read low 1 | S. cerevisiae deletion strains, locus YLR418C, strain cdc73, active compounds read low 0.891 | S. cerevisiae deletion strains, locus YML016C, strain PPZ1, active compounds read low 1.02 | S. cerevisiae deletion strains, locus YML032C, strain rad52, active compounds read low 1 | S. cerevisiae deletion strains, locus YML124C, strain tub3, active compounds read low 0.995 | S. cerevisiae deletion strains, locus YMR078C, strain ctf18, active compounds read low 1 | S. cerevisiae deletion strains, locus YMR223W, strain ubp8, active compounds read low 0.992 | S. cerevisiae deletion strains, locus YMR263W, strain SAP30, active compounds read low 1 | S. cerevisiae deletion strains, locus YMR307W, strain GAS1, active compounds read low 0.858 | S. cerevisiae deletion strains, locus YNL067W, strain RPL9B, active compounds read low 1 | S. cerevisiae deletion strains, locus YNL128W, strain TEP1, active compounds read low 1.03 | S. cerevisiae deletion strains, locus YNL153C, strain GIM3, active compounds read low 1.02 | S. cerevisiae deletion strains, locus YNL233W, strain BNI4, active compounds read low 1.02 | S. cerevisiae deletion strains, locus YNL250W, strain rad50, active compounds read low 0.974 | S. cerevisiae deletion strains, locus YNL271C, strain bni1, active compounds read low 0.991 | S. cerevisiae deletion strains, locus YNL298W, strain CLA4, active compounds read low 0.999 | S. cerevisiae deletion strains, locus YNL307C, strain MCK1, active compounds read low 0.932 | S. cerevisiae deletion strains, locus YNL322C, strain KRE1, active compounds read low 1.01 | S. cerevisiae deletion strains, locus YNR052C, strain pop2, active compounds read low 0.989 | S. cerevisiae deletion strains, locus YOL006C, strain TOP1, active compounds read low 0.991 | S. cerevisiae deletion strains, locus YOL012C, strain htz1 0.735 | S. cerevisiae deletion strains, locus YOL147C, strain pex11, active compounds read low 0.994 | S. cerevisiae deletion strains, locus YOR061W, strain CKA2, active compounds read low 1.02 | S. cerevisiae deletion strains, locus YOR069W, strain VPS5, active compounds read low 1.01 | S. cerevisiae deletion strains, locus YOR136W, strain idh2, active compounds read low 0.997 | S. cerevisiae deletion strains, locus YOR144C, strain elg1, active compounds read low 1 | S. cerevisiae deletion strains, locus YOR184W, strain ser1, active compounds read low 0.986 | S. cerevisiae deletion strains, locus YOR316C, strain cot1, active compounds read low 1 | S. cerevisiae deletion strains, locus YPL055C, strain LGE1, active compounds read low 0.991 | S. cerevisiae deletion strains, locus YPL241C, strain CIN2, active compounds read low 1.01 | S. cerevisiae deletion strains, locus YPR119W, strain clb2, active compounds read low 0.999 | S. cerevisiae deletion strains, locus YPR141C, strain kar3, active compounds read low 0.979 | S. cerevisiae deletion strains, locus YPR163C, strain tif3, active compounds read low 0.994 | S. cerevisiae deletion strains, locus YPR167C, strain met16, active compounds read low 0.996 | S. cerevisiae deletion strains, strain wtn01, active compounds read low 0.984 | S. cerevisiae strains, strain wild type, active compounds read low 1.01
